Measured values as given in PubChem BioAssay (Tox21).
Results filed as inconclusive are left out. Entries that show only a call come without a potency. A number with no mark means an inactive call. The source made the active and inactive calls. The call rests on the fitted dose curve; in most records, active means well fitted inhibition curve with a large enough effect in the repeat runs; inconclusive means weak or mixed curves; inactive means no such curve, though single readings can be large or run the other way. Positions of bridges follow the written chain, without caps; N, C: chain ends. Non-standard residues stand in square brackets, D forms with d. Residues, ends and D or L forms follow the SMILES beside them. hArg = N=C(N)NCCCC[C@H](N)C(=O)O; Mpa = O=C(O)CCS

biological target: Cytochrome P450 1A2 (Homo sapiens) (UniProt P05177); test: Cytochrome P450 Family 1 Subfamily A Member 2 (CYP1A2) small molecule antagonists: luciferase reporter qHTS assay (AID 1671199); conditions: P450-Glo CYP1A2 enzyme, luciferin luminescence, 1 h; series mostly up to 115 µM; further: nearly all actives have a fitted effect of over 50% in size
Source text: National Center for Advancing Translational Sciences [NCATS]
U.S. Environmental Protection Agency [EPA]
National Institutes of Environmental Health Sciences [NIEHS]
National Toxicology Program [NTP]
U.S. Food and Drug Administration [FDA]
Cytochrome P450 (CYP) enzymes are membrane-bound hemeproteins that play a key role in metabolism of drugs and xenobiotics. Evaluation of the effect of chemicals on CYP isozymes is useful to minimize the adverse drug reactions and toxicities in drug development process. Tox21 chemicals were tested for their effect on CYP enzyme activities by using P450-Glo (TM) screening systems (Promega Corporation, Madison, WI). These systems provide a luminescent method containing proluciferin substrates and are converted to luciferin products by CYP isozymes. The luciferin products formed are detected with a luciferin detection reagent, and the amount of light produced is proportional to CYP activity. P450-Glo (TM) CYP1A2 screening system (Catalog. No. V9770) was used to detect the compounds that interfere in CYP1A2 activity. The positive control compound used for CYP1A2 assay is furafylline (Sigma-Aldrich, St. Louis, MO).
Tox21 Assay Protocol Summary:
Two ul of enzyme-substrate mix was dispensed into medium binding white/solid 1536-well plates (Greiner Bio-One North America Inc., Monroe, NC) using a BioRaptr Flying Reagent Dispenser (FRD, Beckman Coulter, Brea, CA). Compounds dissolved in DMSO and positive control (furafyllline) were transferred to the assay plates at 23 nl using a Pintool station (Wako, San Diego, CA). The assay plates were incubated at room temperature for 10 min. Then 2 ul of NADPH regeneration solution was added to each well of the assay plates using an FRD and incubated at room temperature for 1 h. The reaction was stopped by adding 4 ul of detection reagent using an FRD and after 20 min incubation at room temperature the luminescence signal was measured using a ViewLux plate reader (Perkin Elmer, Shelton, CT). Data were expressed as relative luminescence units.
Potency means the concentration at half of the fitted maximal effect.

Sequence of Cytochrome P450 1A2 (Homo sapiens) (P05177 whole entry, looked up): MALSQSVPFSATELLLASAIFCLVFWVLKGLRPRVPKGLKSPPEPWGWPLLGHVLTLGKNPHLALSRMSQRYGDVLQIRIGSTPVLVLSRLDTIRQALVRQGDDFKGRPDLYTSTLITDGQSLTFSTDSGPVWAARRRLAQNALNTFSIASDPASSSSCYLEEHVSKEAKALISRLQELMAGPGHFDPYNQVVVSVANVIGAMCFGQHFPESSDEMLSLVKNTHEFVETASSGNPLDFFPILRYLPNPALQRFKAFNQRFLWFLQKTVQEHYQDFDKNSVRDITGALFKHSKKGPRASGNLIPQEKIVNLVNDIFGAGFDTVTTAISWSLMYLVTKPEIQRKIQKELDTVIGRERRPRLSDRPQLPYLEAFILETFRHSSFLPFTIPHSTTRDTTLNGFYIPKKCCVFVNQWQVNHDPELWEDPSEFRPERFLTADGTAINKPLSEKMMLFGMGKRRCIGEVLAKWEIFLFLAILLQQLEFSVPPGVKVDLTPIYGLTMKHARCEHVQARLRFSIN

Compound | Potency | activity change, negative = inhibition
O=NN(CCCl)C(=O)NC1CCCCC1 | inactive | 
O=C(O)CCCCCC(=O)O | inactive | 
CCN(CC)CCN | inactive | 
COc1cc2c(cc1OC)CN(C(=O)[C@H](C)N[C@@H](CCc1ccccc1)C(=O)O)[C@H](C(=O)O)C2 | inactive | 
Cc1c(NC(=O)c2cccnc2)c(=O)n(-c2ccccc2)n1C | inactive | 
O=C1NC(c2ccccc2)(c2ccccc2)C(=O)N1COP(=O)(O)O | inactive | 
CCc1occc(=O)c1O | inactive | 
CCCCCCCCCCOC(C)=O | inactive | 
Cc1ccc2c(c1)C(=O)c1ccccc1C2=O | 8.91 µM (active) | 
CCCc1ccc(O)cc1 | 44.8 µM (active) | 
CC(C)[C@H]1CC[C@H](C)C[C@@H]1O | inactive | 
CCCCCCCCCCCCCCC(=O)NC(CO)CCCCCCCCCCCCCC (stereo not given) | 63.8 µM (active) | 
CC(=O)CC(=O)OC(C)(C)C | inactive | 
CN(C)CCN(C)CCO | inactive | 
N#CCC(=O)NN | inactive | 
Cc1cc(C)c(C(=O)O)c(C)c1 | 39.9 µM (active) | 
CC1=C(O)C(=O)C(C)O1 (stereo not given) | 28.9 µM (active) | 
CCCCCc1cccc(=O)o1 | 35.6 µM (active) | 
C=CCCCC | inactive | 
O=[N+]([O-])c1c(Cl)cc(Cl)cc1Cl | 39.5 µM (active) | 

Compound | Potency | activity change, negative = inhibition
CCOC(CN1CCN(CC(C)C(=O)c2ccccc2)CC1)c1ccccc1 (stereo not given) |  | 12.6% [at 23.6 µM]
O=Cc1ccccc1Cl | inactive | 
NC(=O)[C@@H]1CSSCCC(=O)N[C@@H](CCCCN=C(N)N)C(=O)NCC(=O)N[C@@H](CC(=O)O)C(=O)N[C@@H](Cc2c[nH]c3ccccc23)C(=O)N2CCC[C@H]2C(=O)N1 ([Mpa][hArg]GDWPC-NH2; disulfide 1-7) | inactive | 
O=C=NCC1CCCC(CN=C=O)C1 (stereo not given) | inactive | 
CCCC(=O)OCCC(C)CCC=C(C)C (stereo not given) | 39.9 µM (active) | 
CCCCSCCCC | inactive | 
CC(=O)CC(=O)Nc1ccc(C)cc1C | 15.9 µM (active) | 
CC(=O)C1C(=O)C=C(C)OC1=O (stereo not given) | inactive | 
CCCCCCCCCCCCCCCCCC#N | inactive | 
CCCCOCC(C)O (stereo not given) | inactive | 
CC12CCC(C1)C(C)(C)C2O (stereo not given) | inactive | 
C=CC(=O)OCC1CCCO1 (stereo not given) | inactive | 
O=C[O][Al]([O]C=O)[O]C=O | inactive | 
OCC1(CO)COCOC1 | inactive | 
CCCCOC(=O)[C@H](C)O | inactive | 
Fc1ccccc1 | inactive | 
CCCCCCCCCCCCCCCCCCOCCO | 7.12 µM (active) | 
CCC[C@@H]1C[C@@H](C(=O)N[C@@H]([C@H]2O[C@H](SC)[C@H](O)[C@@H](O)[C@H]2O)[C@@H](C)O)N(C)C1 | inactive | 
CCCCCCCCCCCCCBr | 22.4 µM (active) | 
CC1(C)[C@H]2CC[C@](C)(C2)[C@H]1O | inactive | 
